# Out of some 310,000 compounds screened, about 14,000 (4.5%) showed an effect of 50% or more. The effect is printed as a negative number. Shown is part of a subset that was picked to be rich in strong results.
# Target: human ether-à-go-go-related gene (hERG) potassium channel (human, UniProt Q12809)
# Assay: primary screen, population patch clamp on CHO cells stably expressing hERG; higher = less effect of the substance
# 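Further: peak tail current of the secondary pulse compared with the same well before compound.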
# Sequence of human ether-à-go-go-related gene (hERG) potassium channel (Q12809 whole entry, looked up): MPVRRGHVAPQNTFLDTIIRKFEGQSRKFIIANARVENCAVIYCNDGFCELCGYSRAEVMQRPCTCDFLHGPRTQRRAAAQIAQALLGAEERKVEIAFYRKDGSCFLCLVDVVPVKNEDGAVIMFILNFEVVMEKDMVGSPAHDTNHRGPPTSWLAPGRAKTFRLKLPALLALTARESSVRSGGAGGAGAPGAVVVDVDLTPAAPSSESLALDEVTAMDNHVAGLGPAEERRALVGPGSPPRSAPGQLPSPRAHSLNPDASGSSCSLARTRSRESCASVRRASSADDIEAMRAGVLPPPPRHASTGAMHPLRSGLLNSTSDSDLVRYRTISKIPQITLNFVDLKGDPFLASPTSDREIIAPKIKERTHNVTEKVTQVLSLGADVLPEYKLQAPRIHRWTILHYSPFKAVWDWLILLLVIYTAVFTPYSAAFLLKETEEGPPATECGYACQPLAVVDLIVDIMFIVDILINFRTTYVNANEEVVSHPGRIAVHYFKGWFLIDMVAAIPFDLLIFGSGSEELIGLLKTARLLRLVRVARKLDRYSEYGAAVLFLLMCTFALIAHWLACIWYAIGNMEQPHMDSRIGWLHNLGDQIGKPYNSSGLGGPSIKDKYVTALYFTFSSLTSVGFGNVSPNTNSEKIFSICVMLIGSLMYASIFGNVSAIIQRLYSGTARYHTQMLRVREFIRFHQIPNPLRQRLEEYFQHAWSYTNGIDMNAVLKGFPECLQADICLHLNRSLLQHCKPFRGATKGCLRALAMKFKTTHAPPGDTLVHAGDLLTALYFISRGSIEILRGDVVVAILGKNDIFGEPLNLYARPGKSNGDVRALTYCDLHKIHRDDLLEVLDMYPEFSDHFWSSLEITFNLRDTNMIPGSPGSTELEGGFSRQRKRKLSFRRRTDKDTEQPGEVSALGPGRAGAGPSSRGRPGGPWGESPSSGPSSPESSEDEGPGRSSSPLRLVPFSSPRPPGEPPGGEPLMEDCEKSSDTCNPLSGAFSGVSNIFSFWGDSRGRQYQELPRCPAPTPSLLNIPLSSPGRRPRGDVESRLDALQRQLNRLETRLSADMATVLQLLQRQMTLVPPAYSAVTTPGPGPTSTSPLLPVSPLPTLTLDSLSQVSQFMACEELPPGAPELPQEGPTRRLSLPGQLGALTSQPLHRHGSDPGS
row,Structure (SMILES),"hERG current change (%, negative = inhibition) at 10uM [%]"
1,Cc1ccc(C(C)C)c(OCC(=O)Nc2ccc3c(c2)nc(CN2CCCC2)n3C)c1,-76.2
2,COc1cccc(C(=O)NCC(=O)N/N=C/c2cn[nH]c2-c2ccccc2)c1,-4.6
3,Cc1cccc(CN2CCN(CCCc3ccccc3)CC2)c1.O=C(O)C(=O)O,-75.4
4,O=c1[nH]c2ccccc2cc1CN(CC1CCCO1)S(=O)(=O)c1ccc(Cl)cc1 (stereo not drawn),-75.1
5,COc1ccc(CC(=O)N2CCC(n3nccc3NC(=O)C3CC3)CC2)cc1,13.7
6,Cc1ccccc1/C=C\c1nc2ccccc2c(=O)[nH]1,10.5
7,COc1cccc(CN2CCN(C(=O)c3cc(-c4ccccn4)nc4ccc(Cl)cc34)CC2)c1,17.1
8,Cc1cc(OCCN2CCCC2)ccc1C(C)C,-22.5
9,Cc1ccc(NC(=O)CN(C)C(=O)CCC(=O)c2cccs2)cc1,-16.2
10,COC(=O)c1ccc(CNCC(O)COc2ccc(-c3ccccc3)cc2)cc1 (stereo not drawn),13.1
11,COc1ccc(CN(C)C(=O)c2ccc3c(=O)n4c(nc3c2)CCC4)cc1,13.7
12,O=C(O)CSc1nc(-c2ccccc2)nc2c1CCCC2,12.8
13,O=C(c1cccc(Br)c1)N1CCCC1,0.701
14,O/N=C/c1ccnc(SCc2ccccc2)n1,-12.1
15,Cc1cccc(Nc2ncnc(N)n2)c1,15.6
16,O=C(NCc1ccc2c(c1)OCO2)c1ccc(COc2cc(Cl)ccc2Cl)o1,11.7
17,Cc1ccc(-n2c(C)nnc2SCC(=O)N2CCOCC2)cc1,21.9
18,COc1ccc(CCNC(=O)Cc2cc(=O)[nH]c(=O)[nH]2)cc1OC,-9.44
19,CCCN1CCC(=O)N(CCOc2ccccc2)CC1,-6.3
20,COc1cccc(CC2(CO)CCCN(Cc3ccc4c(c3)OCCO4)C2)c1 (stereo not drawn),-58.5
21,CC(C)C[C@H](CO)Nc1nc(N(C)c2cccc(Cl)c2)c2ncn(C(C)C)c2n1,-7.87
